A selection: hits, their analogues and other compounds. The true share with any hit is near 5.6%.
PfG6PD inh = PfG6PD enzyme inhibitors, primary screen, biochemical, fluorescence intensity, uHTS | glucose-6-phosphate dehydrogenase-6-phosphogluconolactonase (Plasmodium falciparum 3D7) | PfGluPho enzyme, NADPH resazurin-diaphorase fluorescence | inhibition, % at 20 µM | actives 0.78% (n = 350,000);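 active = inhibition reaching at least a set limit at 20 µM in the primary screen, cut at about 59% in these data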;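 also: 0% = DMSO wells with substrate and 100% = DMSO wells lacking glucose-6-phosphate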
PHOSPHO1 block = PubChem AID 1565; inhibition, % at 13.3 µM; Phosphoethanolamine/phosphocholine phosphatase (Homo sapiens), Q8TCT1; actives 1.1% (n = 290,000); recombinant PHOSPHO1, absorbance phosphatase assay; in the data active = inhibition above about 60%
Target sequence (Q8TCT1 whole entry, looked up): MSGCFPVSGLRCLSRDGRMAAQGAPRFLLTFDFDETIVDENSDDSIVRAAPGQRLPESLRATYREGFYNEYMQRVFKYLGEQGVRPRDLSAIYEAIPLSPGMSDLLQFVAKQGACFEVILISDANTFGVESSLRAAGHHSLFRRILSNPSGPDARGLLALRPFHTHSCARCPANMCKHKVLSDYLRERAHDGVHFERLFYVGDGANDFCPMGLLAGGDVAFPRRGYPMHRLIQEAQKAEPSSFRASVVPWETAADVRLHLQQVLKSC
ALR inh = inhibitors of human ALR sulfhydryl oxidase, primary screen, biochemical, H2O2 detection, HRP-luminol luminescence, single point; FAD-linked sulfhydryl oxidase ALR (Homo sapiens), P55789; actives 3.8% (n = 290,000); AID 485317, 2010; purified ALR, DTT oxidation; inhibition, % (concentration not given with the values);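 active = mean replicate inhibition above about 79%, with every replicate also reaching it, limit read from the data; inconclusive = only one of the two criteria met; inactive = mean below limit and not every replicate reaching it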
PfM18AAP inh-1 = PfM18AAP inhibitors, malaria aminopeptidase, primary screen, biochemical, QFRET, recombinant enzyme | H-Glu-NHMec fluorogenic cleavage | inhibition, % at 7.35 µM | actives 1.2% (n = 290,000) | AID 1822, 2009;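 active = inhibition above the campaign mean inhibition over all tested compounds plus 3 SD, cut at about 28% in these data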;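 also: 0% = plate median of test compound wells and 100% = 2 mM ZnCl2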
Cardio protect = cardioprotection against H2O2-induced cell death, primary screen, uHTS, H9c2 cells, ATPLite luminescence; protection from H2O2 cell death, % at 20 µM; H9c2 cardiomyocytes, H2O2 injury protection, 2 h; actives 0.63% (n = 360,000);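 active = compounds giving at least 50% protection of heart cells from peroxide-induced death in the single-dose screen, raw or plate-pattern-corrected value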;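 also: 0% = DMSO wells with peroxide and 100% = DMSO wells without peroxide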
PfM18AAP inh-2 = PfM18AAP inhibitors, malaria aminopeptidase, confirmation, biochemical, QFRET, recombinant enzyme, triplicate; shares compounds with PfM18AAP inh-1; H-Glu-NHMec fluorogenic cleavage; inhibition, % at 7.35 µM; actives 28% (n = 2,400); AID 2170, 2009;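 active = mean inhibition over replicate wells above the hit cutoff set for the earlier primary screen, cut at about 29% in these data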;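 also: 0% = median of test compound wells and 100% = 2 mM ZnCl2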
CTSL1 confirm = cathepsin L1 inhibitors, retest, confirmation, counter-screen for PFM18AAP inhibitor project, biochemical, QFRET, triplicate; shares compounds with PfM18AAP inh-1; purified cathepsin L1, Z-Leu-Arg-MCA fluorescence; inhibition, % at 5.96 µM; 2,400 tested, under 10 active;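 active = average inhibition across replicates above the hit cutoff set in the earlier primary screen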;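 also: 0% = median of test compound wells and 100% = Z-Phe-Ala-diazomethylketone 1 µM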
Target sequence (P07711 whole entry, looked up): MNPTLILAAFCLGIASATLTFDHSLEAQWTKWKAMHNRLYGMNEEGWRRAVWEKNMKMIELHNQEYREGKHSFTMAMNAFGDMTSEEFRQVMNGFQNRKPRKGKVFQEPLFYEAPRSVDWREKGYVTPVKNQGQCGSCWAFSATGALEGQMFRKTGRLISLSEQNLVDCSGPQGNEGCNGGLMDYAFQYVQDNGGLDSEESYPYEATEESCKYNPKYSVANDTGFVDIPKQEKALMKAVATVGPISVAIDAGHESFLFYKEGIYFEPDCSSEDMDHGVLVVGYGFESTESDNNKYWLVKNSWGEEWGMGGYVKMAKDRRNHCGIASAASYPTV
* marks the source's active call; other numbers are inactive results; ? = inconclusive; · = not tested or not shown.

SMILES	PfG6PD inh	PHOSPHO1 block	ALR inh	PfM18AAP inh-1	Cardio protect	PfM18AAP inh-2	CTSL1 confirm
COCCNc1nc(Oc2ccc(C(N)=O)cc2)c2sccc2n1	·	·	·	·	-1	·	·
CCc1nnc(N/N=C/c2cc(C)c(C)cc2C)n1N	27	19	-20	40*	-7	-20	2
S=C(NCCc1ccccc1)Nc1c(Cl)cccc1Cl	4	32	2	41*	-1	-4	-5
O=C1CSC(=S)N1/N=C/c1cccc(C(F)(F)F)c1	12	-21	2	40*	-5	-6	-4
Cc1cccc(NC(=S)NC2CCCC2)n1	42	-32	-7	44*	-8	-3	7
CCc1ccccc1NC(=O)CN(C)C(=O)COC(=O)c1c(Cl)cccc1Cl	-21	·	·	·	-5	·	·
CC(=O)N1CCCC(C)(C(=O)N(C)Cc2cccc3ccccc23)C1 (stereo not given)	·	·	·	·	1	·	·
CCC(Oc1ccccc1)C(=O)Nc1ccccc1C(=O)N1CCN(C)CC1 (stereo not given)	5	37	19	5	7	·	·
CCc1ccc(NC(=S)Nn2cnnc2)cc1	51	4	6	76*	-3	64*	1
O=C(CN1C(=O)S/C(=C\c2ccccc2F)C1=O)NC1C=CS(=O)(=O)C1 (stereo not given)	-8	24	-2	10	2	·	·
C/C(=N\Nc1nc(C(=O)O)cs1)c1ccccc1	-32	-68	20	42*	·	-29	-4
O=C(O)c1ccc(N/N=C/c2c(F)cccc2Cl)cc1	-25	40	42	39*	13	-9	5
Cc1cc(F)ccc1S(=O)(=O)Nc1ccccc1C(=O)Nc1ncn[nH]1	14	12	4	49*	-8	48*	0
CCN(CC)c1ccc(N=Cc2ccc(N(CC)CC)cc2O)cc1	44	36	18	43*	-9	-22	-2
CSc1nc(=S)c2[nH]c(=S)[nH]c2[nH]1	88*	53	99*	46*	15	40*	-3
CCN(CC)CCN(C(=O)c1ccc2ncsc2c1)c1nc2cc3c(cc2s1)OCO3	58	28	23	47*	9	-5	6
Cc1cccc[n+]1C1C(c2ccc([N+](=O)[O-])cc2)C(C#N)=C(C(=C=[N-])C#N)NC1(O)C1CC1 (stereo not given)	-18	-16	47	4	2	·	·
COC(=O)CN(n1cnnc1)S(=O)(=O)c1ccccc1Cl	-7	3	-6	87*	4	77*	-5
COCCNC(=O)C1(C)CCCN(Cc2ccc(OC)cc2)C1 (stereo not given)	·	·	·	·	1	·	·
Clc1ccc(-c2nnc3sc(-c4ccc(Br)o4)nn23)c(Cl)c1	-16	50	-1	-1	-9	·	·
Cc1cc(=S)[nH]c(=S)[nH]1	20	-6	61	38*	6	-9	5
COc1ccc(Cc2c(-c3ccc(Cl)cc3)nc3c(C)cc(Br)cn23)c(C)c1	·	·	·	·	2	·	·
COc1ccc(COn2nnc3ccc(S(=O)(=O)N4CCOCC4)cc32)cc1F	-5	·	1	·	-1	·	·
CCC(CC)C(=O)N(C)c1c(C)nc2c(OCc3ccc(OC(F)F)cc3)cccn12	·	·	·	·	-4	·	·
Cc1nc(SCc2ccc(O)c([N+](=O)[O-])c2)n[nH]1	5	-4	-2	15	10	·	·
SMILES	PfG6PD inh	PHOSPHO1 block	ALR inh	PfM18AAP inh-1	Cardio protect	PfM18AAP inh-2	CTSL1 confirm
Cc1cc(OCC(=O)Nn2cnnc2)c(C)cc1Br	-31	-11	-2	46*	2	55*	-2
O=C(N/N=C/c1sc(=O)[nH]c1-[n+]1ccc2ccccc2c1)c1ccccc1[O-]	-2	13	·	32*	-2	-20	3
Cn1c2c(c3ccccc31)CCN1CCC[C@]21c1ccccc1	16	38	·	-11	2	·	·
Cc1ccc(CN2CCN(Cc3cnc(C)[nH]3)CC2CCO)cc1 (stereo not given)	-3	12	7	-7	1	·	·
Cc1nc2ccccn2c1C(=O)NNC(=O)Nc1cccc(C(F)(F)F)c1	-1	-9	36	64*	-1	33*	8
CN(C)Cc1ccccc1Sc1ccc(Br)cc1	36	0	-10	2	0	·	·
N#Cc1c(N)oc(-c2ccc3c(c2)OCO3)c1-c1ccc2c(c1)OCO2	2	14	6	48*	3	16	-2
O=C(NNC(=S)NC(=O)c1ccccc1[N+](=O)[O-])c1ccccc1O	-44	-16	55	43*	8	21	-1
O=C1C=C(Nc2ccc(O)cc2)CC(c2ccco2)C1 (stereo not given)	-17	-29	99*	42*	9	-25	-1
COc1cccc2cc(C(=O)N(Cc3ccccc3)CC3CCCO3)c(=O)oc12 (stereo not given)	12	-3	-24	35*	28	-29	-1
COc1ccc(C(CNC(=O)C(CCSC)NC(=O)c2ccccc2OC)N2CCCCC2)cc1 (stereo not given)	-9	27	-4	-7	-2	·	·
Cc1nc(N)sc1-c1csc(N(C)c2ccc(O)cc2)n1	43	85*	61	33*	-4	-25	0
CN(CC(=O)Nc1cccc(F)c1)C(=O)c1ccccc1OCC(=O)Nc1cccc(C(F)(F)F)c1	6	·	-9	·	-8	·	·
COCCCNC(=S)NNC(=S)Nc1ccccc1	2	-6	96*	40*	1	-14	6
CN(C(=O)c1ccc(NC(=O)Cc2ccc([N+](=O)[O-])cc2)cc1)C1CC1	6	·	-2	·	7	·	·
Nc1[nH]nc2nc3ccccc3cc12	15	9	61	4	-7	·	·
Cc1cc(C)nc(NNC2=CC(=[N+]3CCCCC3)CC(C)(C)C2)n1	25	-4	99*	56*	-4	40*	1
S=c1nc[nH]c2c1ncn2C1CCCC1	23	-4	0	21	2	-30	-3
CCc1nn2c(=O)cc(COC(=O)c3ccc(SC)cc3OC)nc2s1	-2	·	-10	·	-4	·	·
Cc1[nH]c2ccccc2c1SCC(=O)O	-2	4	34	-9	-3	·	·
COc1ccc(NC(=O)c2cc(C3CCCCN3S(=O)(=O)c3cn(C)cn3)on2)c(C)c1 (stereo not given)	·	·	·	·	-2	·	·
O=C(NNc1cccc(Cl)n1)c1c(Cl)cccc1Cl	-36	4	-2	56*	5	27	4
O=c1c2ccccc2nc(COc2ccccc2)n1/N=C/c1ccc(O)c(O)c1	-26	23	98*	53*	56*	25	6

From PubChem
